TGFb SMAD3 inh – TGF-b pathway inhibition; hit rate 1.2% among 410,000; Potency, µM (highest dose often 46.1 µM), usual class: inhibitors; HepG2 CAGA-GFP TGF-b/SMAD3 reporter, GFP fluorescence, 18 h; TGF-beta stimulated, 500 pg/mL final; note: nearly all actives have a fitted effect of over 65% in size
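HEPG2 CAGA-GFP cells (1000/well, DMEM with 1% FBS) were pre-incubated 2 h at 37 degrees C, given compound by pin tool, then stimulated with TGF-beta at 500 pg/mL final for 18 h before per-cell GFP fluorescence imaging.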
Six1-Eya2 blk – blocks human Six1 binding to Eya2; Q15475+O00167; AlphaScreen GST-Six1/His-Eya2 binding, biochemical; hits give low values; activity change, % (concentration not given with the values); hit rate 0.56% among 360,000; AID 651725; in the data active = activity change below about -65%; inconclusive = mostly about -30% to -63%
Target sequence (O00167 whole entry, looked up): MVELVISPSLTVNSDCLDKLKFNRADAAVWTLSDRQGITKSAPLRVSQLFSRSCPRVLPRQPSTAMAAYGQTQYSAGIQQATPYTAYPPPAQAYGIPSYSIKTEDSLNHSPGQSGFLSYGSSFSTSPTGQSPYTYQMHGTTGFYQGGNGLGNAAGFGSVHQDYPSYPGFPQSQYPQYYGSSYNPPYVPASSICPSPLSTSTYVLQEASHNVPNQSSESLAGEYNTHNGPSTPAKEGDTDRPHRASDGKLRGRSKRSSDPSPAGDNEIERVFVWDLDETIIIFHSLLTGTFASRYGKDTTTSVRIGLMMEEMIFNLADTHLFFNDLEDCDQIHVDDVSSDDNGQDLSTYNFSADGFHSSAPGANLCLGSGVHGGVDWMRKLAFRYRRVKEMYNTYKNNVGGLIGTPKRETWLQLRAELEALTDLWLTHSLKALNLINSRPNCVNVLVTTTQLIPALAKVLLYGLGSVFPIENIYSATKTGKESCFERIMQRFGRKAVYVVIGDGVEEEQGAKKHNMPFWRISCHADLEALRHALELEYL
Target sequence (Q15475 whole entry, looked up): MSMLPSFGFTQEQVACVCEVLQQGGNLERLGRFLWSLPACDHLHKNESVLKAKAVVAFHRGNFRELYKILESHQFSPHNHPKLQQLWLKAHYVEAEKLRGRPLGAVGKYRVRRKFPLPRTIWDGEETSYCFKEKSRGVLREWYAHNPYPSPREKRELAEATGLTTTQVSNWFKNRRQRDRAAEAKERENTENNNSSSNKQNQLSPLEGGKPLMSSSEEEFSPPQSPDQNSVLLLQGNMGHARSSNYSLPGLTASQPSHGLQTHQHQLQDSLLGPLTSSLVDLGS
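Six1/Eya2 binding was read as AlphaScreen signal after compounds were pinned into GST-Six1 plus His-tagged Eya2 (5X stock 250/500 nM) in pH 8.0 Tris/NaCl/TCEP buffer, beads added, then incubated 1 h, 37 C, dark.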
S2 tox – reduces viability in counter-screen for ATXN expression inhibitors; Potency, µM (doses to about 56.7 µM), usual class: cytotoxic; S2 cells (HEK-293 line with an ATXN2-luciferase reporter) viability, CellTiter-Fluor protease fluorescence, 24 h; hit rate 0.49% among 400,000; AID 651635; note: nearly all actives have a fitted effect of over 40% in size
HepG2 viability – counter-screen for TGF-b inhibitors: cytotoxicity in HepG2 cells; AID 588856; hit rate 0.76% among 410,000; HepG2 CAGA-GFP viability, ATP luminescence, 18 h; Potency, µM (doses to about 46.1 µM), actives largely listed as cytotoxic
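CellTiter-Glo luminescence gave cytotoxicity after 18 hours at 37 degrees C. The cells were HepG2 CAGA-GFP in 1% FBS DMEM, stimulated with 500 pg/mL TGF-beta after compound addition. %Activity was normalised to no-cell wells (complete cell-killing) and DMSO (no toxicity), and curves were fitted and classified.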
ATXN2 expr inh – inhibitors of ATXN2 expression. Potency, µM (doses to about 57 µM), actives largely listed as inhibitors. hit rate 0.72% among 360,000. HEK-293 ATXN2-luciferase reporter, luminescence, 24 h. AID 1745845; note: nearly all actives have a fitted effect of over 55% in size
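qHTS (up to 57 uM final) was run with 24 h compound exposure of reporter cells at 37 °C. Each well was multiplexed: SteadyGlo luminescence measured ATXN2-luciferase expression after a fluorogenic Gly-Phe-AFC viability readout (25 uM final).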
CtBP-E1A blk – blocks the CtBP interaction with E1A | activity change, % (test concentration not listed) | hit rate 0.49% among 340,000 | AlphaScreen GST-E1A/His-CtBP binding, 1536-well; hits give low values; in the data active = activity change below about -65%; inconclusive = mostly about -30% to -63%
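Homogeneous bead-based format: GST-tagged E1A captured on glutathione donor beads, His-tagged CtBP on nickel acceptor beads; compounds precede bead addition by 2 h at 37 °C.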
Hits are given with their value; i = inactive; ? = inconclusive; nt = no result given. Sampled rows, rich in hits. Any-hit rate of the full collection: about 2.8%. Unless noted, calls come from the whole dose curve; as a rule, active = well fitted curve in the direction sought with a large enough effect; inconclusive = small, poorly fitted or top-dose-only effect, or another doubt; inactive = no such curve, though single readings can be large; an effect the other way counts as inactive or inconclusive.

SMILES | TGFb SMAD3 inh | Six1-Eya2 blk | S2 tox | HepG2 viability | ATXN2 expr inh | CtBP-E1A blk
Cc1ccn(CC(=O)N/N=C/c2cc([N+](=O)[O-])ccc2O)n1 | i | -89.8 | i | i | i | -93.1
COc1cc2c(cc1NC(=O)Nc1ccccc1)oc1ccccc12 | ? | i | i | 7.08µM | i | i
NC(c1ccccc1)c1csc(Nc2ccc(C(F)(F)F)cn2)n1 (configuration not stated) | ? | i | nt | i | ? | i
CN1CCN(c2cc(N3CCc4ccccc4C3)c(F)cc2[N+](=O)[O-])CC1 | ? | ? | ? | 15.8µM | i | i
O=c1[nH]c(Sc2ccc([N+](=O)[O-])cc2[N+](=O)[O-])nc2ccccc12 | 14.1µM | i | ? | 11.2µM | nt | nt
Nc1ccc(O)cc1 | 4.47µM | nt | ? | 14.1µM | i | nt
COc1ccccc1C1CN(CC(=O)N[C@H]2CCCCNC2=O)Cc2ccccc2O1 (some centres not stated) | nt | nt | i | nt | nt | nt
Cc1[nH]n(-c2ccccc2)c(=O)c1/C=N\NC(=O)C1COc2ccccc2O1 (configuration not stated) | i | -89 | i | i | ? | -81
COc1ccc(/C=N/Nc2cc(C)nc3ccccc23)cc1 | ? | i | ? | i | ? | ?
Cc1[nH]n(-c2ccccc2)c(=O)c1/C=N/NC(=O)C(C)C | i | ? | i | i | ? | i
CCCCCCCCCCCCCCCC[N+](C)(C)CC | ? | i | 17.8µM | i | 14.1µM | i
Cc1nc2c(C(=O)NCCc3ccc(Cl)cc3)cnn2c(C)c1Cc1c(F)cccc1Cl | i | nt | nt | i | nt | nt
CC1CCN(C(=O)c2[nH]cnc2C(=O)NCC(=O)OC(C)(C)C)CC1 | i | i | i | i | i | i
CCSc1nc2ccccc2n1C(=O)/C=C/c1ccc(OC)c(OC)c1 | ? | i | 8.9µM | i | 7.9µM | i
CC(C)CSc1nnc(CNC(=O)c2ccccn2)n1C | nt | nt | i | nt | nt | nt
Brc1ccccc1/C=N/Nc1ccc2ccccc2n1 | i | i | i | i | i | i
O=C(CSc1nncn2c1cc1sccc12)Nc1ccc(Br)cc1F | ? | nt | nt | i | nt | nt
c1ccc2c(CCNc3ccc(Nc4ccncc4)cc3)c[nH]c2c1 | nt | nt | nt | nt | 15µM | nt
Cc1ccc2oc(-c3ccc(NC(=O)COc4ccccc4)cc3O)nc2c1 | i | nt | nt | i | nt | nt
COc1ccc(/C=N/Nc2cc(C)nc3c(C)cccc23)cc1 | ? | i | ? | 13µM | ? | i
Cn1c2ccccc2c2c3c(c4c5ccccc5n(CCC#N)c4c21)CNC3=O | nt | nt | nt | nt | 6.85µM | nt
Cc1cccc(NS(=O)(=O)c2ccc(NC(=O)CN(c3cc([N+](=O)[O-])ccc3C)S(C)(=O)=O)cc2)c1 | 15.8µM | i | ? | i | ? | i
C#CC(=O)N(c1ccc(OC)c(OC)c1)C(C(=O)NC1CCCC1)c1cccs1 (configuration not stated) | ? | i | nt | 13µM | ? | i
COC(=O)N/N=C/c1cn(CCOc2cccc(OC)c2)c2ccccc12 | ? | i | i | i | nt | nt
O=C(c1ccc(CS(=O)c2ccccc2Cl)o1)N1CCN(c2ccccc2F)CC1 (configuration not stated) | ? | nt | nt | i | nt | nt
SMILES | TGFb SMAD3 inh | Six1-Eya2 blk | S2 tox | HepG2 viability | ATXN2 expr inh | CtBP-E1A blk
CC(C)(C)CC(=O)OCC(=O)[C@@]1(O)CC[C@H]2[C@@H]3CCC4=CC(=O)C=C[C@]4(C)[C@H]3[C@@H](O)C[C@@]21C | nt | nt | ? | nt | i | nt
CNC(=O)Nc1ccc(-c2nc(N3CC4CCC(C3)O4)c3cnn(C4CCC5(CC4)OCCO5)c3n2)cc1 | nt | nt | nt | nt | i | nt
C[C@@H]1CN([C@@H](C)CO)C(=O)Cc2cc(NC(=O)Nc3ccc(F)cc3)ccc2O[C@@H]1CN(C)Cc1ccc(Cl)c(Cl)c1 | ? | i | ? | 16µM | ? | i
Nc1ncn(C(=S)Nc2ccccc2)n1 | 8.9µM | i | ? | i | ? | i
Cc1cnc(Nc2nc3ccccc3o2)nc1C(=O)Nc1cccc(C(F)(F)F)c1 | ? | i | i | 5.01µM | i | i
O=C(/C=C/c1cccc([N+](=O)[O-])c1)Nn1c(-c2ccccc2F)nc2ccccc2c1=O | i | i | i | i | i | i
Clc1ccc(-c2noc(-c3cccnc3N3CCN(c4ccccc4)CC3)n2)cc1 | i | nt | i | i | i | nt
O=C(N/N=C/c1ccc2c(c1)OCO2)c1ccccn1 | i | i | i | 7.1µM | ? | i
Cc1ccc(-n2cc(CNCCCn3cccn3)c(-c3cccc(C)c3)n2)cc1 | ? | i | nt | i | 31.6µM | i
Cn1ncc2c(Nc3ccc(Cl)c(Cl)c3)ncnc21 | i | i | ? | i | nt | nt
Cc1ccc(NC(=O)CNC(=O)c2ccc(OC(F)F)cc2)cc1S(=O)(=O)N1CCCCCC1 | ? | i | ? | i | ? | i
COc1ccc(-c2csc(N(CCCN(C)C)C(=O)c3cccs3)n2)cc1 | i | i | ? | 10µM | i | i
Oc1ccc(Nc2nc(-c3ccc(Cl)cc3)nc3ccccc23)cc1 | ? | nt | nt | 14µM | nt | nt
Cc1cc(C)c(C#N)c(SCCS(=O)(=O)Cc2ccc(Cl)cc2)n1 | 14.1µM | i | i | i | i | i
COc1ccc(OC)c(-c2csc(N(C)C(=O)c3ccco3)n2)c1 | i | i | 35.5µM | i | i | i
COc1cc(=O)n2c(c1C(=O)N(C)Cc1nonc1C)CCN(Cc1ccc(C)cc1C)CC2 | nt | nt | i | nt | nt | nt
CCOC(=O)c1ccc(/C=C2/C=C(c3ccccc3)N(c3ccc(Cl)c(C(=O)O)c3)C2=O)cc1 | i | i | ? | i | 10.6µM | i
COc1cc(O)ccc1CN1CCc2nnc(C(C)NC(=O)c3cc(F)ccc3F)n2CC1 (configuration not stated) | nt | nt | i | nt | nt | nt
Cc1cccc(NC(=O)c2ccc([N+](=O)[O-])s2)n1 | 14µM | i | i | i | nt | nt
COc1cc2c(cc1OC)-c1cc(N3CCCCCC3)nc(=O)n1CC2 | i | ? | i | i | i | i
CCOc1cc(S(=O)(=O)N2CCN(CC)CC2)ccc1Cl | i | i | i | i | i | i
Cc1cc(C)n(Cc2cccc(C(=O)NCC3Cc4cccc(-c5ncccn5)c4O3)c2)n1 (configuration not stated) | nt | nt | i | nt | nt | nt
CCc1ccc(NC(=O)Cn2c(=O)n(Cc3ccc4c(c3)OCO4)c(=O)c3oc4ccccc4c32)cc1 | i | nt | nt | i | nt | nt
CCC1(C2CCN(C(=O)c3coc4c3C(=O)CCC4)CC2)NC(=O)N(CCc2scnc2C)C1=O (configuration not stated) | nt | nt | i | nt | nt | nt
c1ccc2nccnc2c1 | 2.82µM | nt | nt | 3.98µM | nt | nt
